Whole data set: some 8,300 sequences, median “log2 fold change of degron read counts, EGFP-low vs EGFP+ sorted cells (limma voom), compound-induced degradation” near -1.1, cut for the highest 2% near 3.2. The full list was thinned out, with the highest values kept by preference.
T1: CRBN, Q96SW2
T1 chain: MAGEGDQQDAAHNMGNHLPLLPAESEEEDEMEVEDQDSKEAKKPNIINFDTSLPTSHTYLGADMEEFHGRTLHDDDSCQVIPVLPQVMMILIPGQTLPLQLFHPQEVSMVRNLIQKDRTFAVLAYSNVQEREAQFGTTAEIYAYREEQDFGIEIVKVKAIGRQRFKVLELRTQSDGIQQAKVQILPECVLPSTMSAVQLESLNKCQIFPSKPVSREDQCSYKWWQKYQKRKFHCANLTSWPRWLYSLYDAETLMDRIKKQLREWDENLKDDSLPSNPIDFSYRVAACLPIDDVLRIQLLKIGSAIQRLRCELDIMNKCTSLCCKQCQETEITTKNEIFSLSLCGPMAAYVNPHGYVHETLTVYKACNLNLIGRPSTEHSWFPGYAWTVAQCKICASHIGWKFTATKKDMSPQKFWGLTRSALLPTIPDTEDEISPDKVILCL


Target: T1, CRBN, Q96SW2
Assay: log2 fold change of degron read counts, EGFP-low vs EGFP+ sorted cells (limma voom), compound-induced degradation; higher = more compound-induced degradation of the degron-EGFP fusion; degrons are variants of IKZF1/3 zinc finger 2; compound dose not given here
Details: Jurkat, 18 h
[1] = compound: compound 19 (5-tert-butyl-thalidomide)
[2] = compound: compound 22 (5-morpholino-thalidomide)
[3] = compound: compound 33 (diphenyl IMiD analogue)
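Further: pooled lentiviral library of zinc finger degron-EGFP fusions in mCherry-positive Jurkat cells, FACS-sorted after compound exposure, with degron abundance counted by next-generation sequencing.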

| Sequence | log2 fold change of degron read counts [1] | log2 fold change of degron read counts [2] | log2 fold change of degron read counts [3] | log2 fold change of degron read counts (compound: thalidomide) |
| --- | --- | --- | --- | --- |
| LDCNQCGFQCTQKGNLLRHIKL [46L_47D_49N_50Q_52G_53F_54Q_55C_67L_, Q9UKT9] | -2.46 | -2.61 | -2.96 | -1.93 |
| FICPVCGATFTQKGNLLRHIKL [46F_47I_49P_50V_52G_53A_54T_55F_67L_, Q9UKT9] | -1.38 | 1.38 | 1.48 | 1.83 |
| FKCEICGHHFTQKGNLLRHIKL [46F_47K_49E_50I_52G_53H_54H_55F_67L_, Q9UKT9] | -3.82 | -3.97 | -3.56 | -3.72 |
| FNCNQCGRPFTQKGNLLRHIKL [46F_47N_49N_50Q_52G_53R_54P_55F_67L_, Q9UKT9] | -1.93 | -2 | -2.66 | -2.05 |
| FVCPQCGAMFTQKGNLLRHIKL [46F_47V_49P_50Q_52G_53A_54M_55F_67L_, Q9UKT9] | -2.14 | -0.591 | 0.3 | -0.862 |
| FECPQCGAFFTQKGNLLRHIKL [46F_47E_49P_50Q_52G_53A_54F_55F_67L_, Q9UKT9] | -2.8 | -3.69 | -1.82 | -1.91 |
| FECDQCGAAFTQKGNLLRHIKL [46F_47E_49D_50Q_52G_53A_54A_55F_67L_, Q9UKT9] | -1.3 | -3.38 | -1.76 | -1.6 |
| FTCEQCGACFTQKGNLLRHIKL [46F_47T_49E_50Q_52G_53A_54C_55F_67L_, Q9UKT9] | -1.75 | -1.02 | 0.816 | 0.182 |
| FWCPQCGAVFTQKGNLLRHIKL [46F_47W_49P_50Q_52G_53A_54V_55F_67L_, Q9UKT9] | -0.18 | 1.02 | 0.693 | -0.596 |
| FTCEICGAMFTQKGNLLRHIKL [46F_47T_49E_50I_52G_53A_54M_55F_67L_, Q9UKT9] | 0.136 | 0.966 | 1.62 | 1.82 |
| FICEICGAMFTQKGNLLRHIKL [46F_47I_49E_50I_52G_53A_54M_55F_67L_, Q9UKT9] | -0.357 | 1.35 | 2.3 | 2.13 |
| FYCEICGAMFTQKGNLLRHIKL [46F_47Y_49E_50I_52G_53A_54M_55F_67L_, Q9UKT9] | 3.62 | 3.42 | 2.55 | 0.91 |
| FACPQCGAAFTQKGNLLRHIKL [46F_47A_49P_50Q_52G_53A_54A_55F_67L_, Q9UKT9] | 1.65 | -0.791 | 0.0272 | -1.04 |
| FQCEVCGAGFTQKGNLLRHIKL [46F_47Q_49E_50V_52G_53A_54G_55F_67L_, Q9UKT9] | 2.45 | 1.65 | 1.38 | 3.21 |
| FDCEVCGAGFTQKGNLLRHIKL [46F_47D_49E_50V_52G_53A_54G_55F_67L_, Q9UKT9] | 1.18 | -1.45 | -1.35 | -0.721 |
| FGCEVCGAGFTQKGNLLRHIKL [46F_47G_49E_50V_52G_53A_54G_55F_67L_, Q9UKT9] | 1.93 | -0.105 | 0.538 | -0.636 |
| FCCEVCGAGFTQKGNLLRHIKL [46F_47C_49E_50V_52G_53A_54G_55F_67L_, Q9UKT9] | 3.35 | 1.74 | 1.47 | 1.17 |
| FYCEVCGAGFTQKGNLLRHIKL [46F_47Y_49E_50V_52G_53A_54G_55F_67L_, Q9UKT9] | 3.31 | 3.22 | 2.6 | 0.445 |
| FACEVCGAGFTQKGNLLRHIKL [46F_47A_49E_50V_52G_53A_54G_55F_67L_, Q9UKT9] | 3.4 | 1.13 | -0.271 | 0.383 |
| FLCEVCGAGFTQKGNLLRHIKL [46F_47L_49E_50V_52G_53A_54G_55F_67L_, Q9UKT9] | 2.28 | -0.0355 | 1.42 | 1.08 |
| FRCEVCGAGFTQKGNLLRHIKL [46F_47R_49E_50V_52G_53A_54G_55F_67L_, Q9UKT9] | 2.66 | 2.02 | 2.33 | 1.57 |
| FICEVCGAGFTQKGNLLRHIKL [46F_47I_49E_50V_52G_53A_54G_55F_67L_, Q9UKT9] | -0.137 | 2.66 | 2.12 | 2.56 |
| FECEVCGAGFTQKGNLLRHIKL [46F_47E_49E_50V_52G_53A_54G_55F_67L_, Q9UKT9] | 1.72 | -1.52 | 0.852 | 1.21 |
| FFCEVCGAGFTQKGNLLRHIKL [46F_47F_49E_50V_52G_53A_54G_55F_67L_, Q9UKT9] | 3.65 | 2.72 | 1.51 | 0.512 |
| FHCEVCGAGFTQKGNLLRHIKL [46F_47H_49E_50V_52G_53A_54G_55F_67L_, Q9UKT9] | 3.18 | 1.07 | 2.01 | -0.276 |
| FGCPQCGALFTQKGNLLRHIKL [46F_47G_49P_50Q_52G_53A_54L_55F_67L_, Q9UKT9] | 0.741 | -1.93 | 1.28 | -2.08 |
| FSCDICGAKFTQKGNLLRHIKL [46F_47S_49D_50I_52G_53A_54K_55F_67L_, Q9UKT9] | 1.91 | 1.04 | -1.63 | 0.394 |
| FRCPVCGAVFTQKGNLLRHIKL [46F_47R_49P_50V_52G_53A_54V_55F_67L_, Q9UKT9] | -1.2 | -0.699 | 1.54 | 1.18 |
